From PubChem BioAssay (Tox21)
Results filed as inconclusive are left out. Where a call stands in place of a potency, no number is given. The source made the active and inactive calls. The call rests on the fitted dose curve.

molecular target: Progesterone receptor (Homo sapiens) (UniProt P06401); experiment: qHTS assay to identify small molecule agonists of the progesterone receptor (PR) signaling pathway (AID 1346784); settings: PR-UAS-bla HEK293T, beta-lactamase FRET ratio, 16 h; series mostly up to 92.4 µM; further: nearly all actives have a fitted effect of over 30% in size
Sequence (P06401 whole entry, looked up): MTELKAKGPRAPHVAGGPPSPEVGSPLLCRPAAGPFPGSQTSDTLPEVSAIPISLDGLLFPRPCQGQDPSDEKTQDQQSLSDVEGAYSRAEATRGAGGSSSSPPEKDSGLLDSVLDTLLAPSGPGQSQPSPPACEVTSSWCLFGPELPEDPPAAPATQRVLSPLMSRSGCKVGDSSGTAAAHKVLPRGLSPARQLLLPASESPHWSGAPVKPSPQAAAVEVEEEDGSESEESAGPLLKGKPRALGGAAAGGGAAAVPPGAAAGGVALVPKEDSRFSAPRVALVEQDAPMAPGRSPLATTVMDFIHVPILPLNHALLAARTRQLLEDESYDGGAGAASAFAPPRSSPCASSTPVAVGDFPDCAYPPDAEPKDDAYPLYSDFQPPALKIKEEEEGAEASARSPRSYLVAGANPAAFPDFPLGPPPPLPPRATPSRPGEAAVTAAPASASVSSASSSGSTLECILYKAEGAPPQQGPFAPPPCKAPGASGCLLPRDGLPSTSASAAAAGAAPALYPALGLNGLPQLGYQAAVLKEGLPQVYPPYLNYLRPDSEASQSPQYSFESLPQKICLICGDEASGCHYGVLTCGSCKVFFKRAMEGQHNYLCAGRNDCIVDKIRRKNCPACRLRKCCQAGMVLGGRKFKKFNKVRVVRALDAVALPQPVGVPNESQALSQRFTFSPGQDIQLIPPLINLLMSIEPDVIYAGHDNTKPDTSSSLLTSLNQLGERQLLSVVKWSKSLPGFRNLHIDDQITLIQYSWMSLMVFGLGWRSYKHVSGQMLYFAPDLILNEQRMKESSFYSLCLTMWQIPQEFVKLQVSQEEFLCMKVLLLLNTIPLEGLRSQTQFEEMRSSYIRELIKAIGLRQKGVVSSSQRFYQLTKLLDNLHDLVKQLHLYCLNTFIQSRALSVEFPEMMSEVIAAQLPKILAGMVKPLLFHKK
Excerpt: U.S. Tox21 Program National Center for Advancing Translational Sciences [NCATS] NIH Chemical Genomics Center [NCGC] U.S. Environmental Protection Agency [EPA] National Institutes of Environmental Health Sciences [NIEHS] National Toxicology Program [NTP] U.S. Food and Drug Administration [FDA] […] Endocrine disrupting chemicals (EDCs) and their interactions with steroid hormone receptors like PR causes disruption of normal endocrine function. To identify the compounds that activate PR signaling, a PR-UAS-bla GripTite cell line i.e. PR-UAS-bla HEK 293T (Invitrogen, Carlsbad, CA, USA) containing a beta-lactamase reporter gene under the control of an Upstream Activator Sequence (UAS) was used to screen Tox21 10K compound library.
Tox21 Assay Protocol Summary: PR-UAS-bla HEK 293T cells were dispensed at 3,000 cells/5 uL of assay medium containing 2% charcoal stripped FBS per well into black wall/clear-bottom 1536-well plates using a Multidrop Combi (ThermoFisher Scientific, Waltham, MA) dispenser. After the assay plates were incubated at a 37C and 5% CO2 for 6hr, 23 nL of compounds dissolved in DMSO, positive controls or DMSO only was transferred to the assay plate by a Pintool station (Kalypsys, San Diego, CA). The plates were incubated at 37C and 5% CO2 for 16hr. Then 1 uL of LiveBLAzer B/G FRET substrate was added using a BioRAPTR FRD (Flying Reagent Dispenser, Aurora Discovery, San Diego, CA). After the plates were incubated at room temperature for 2 hours, fluorescence intensity was measured by an Envision plate reader (PerkinElmer, Shelton, CT).
Potency means the concentration at half of the fitted maximal effect.

| SMILES | Potency |
| --- | --- |
| CC(C)CC#N | inactive |
| Cc1cc(C)c(C(=O)P(=O)(C(=O)c2c(C)cc(C)cc2C)c2ccccc2)c(C)c1 | inactive |
| C[C@]12CC[C@H]3[C@@H](CC=C4C[C@@H](O)CC[C@@]43C)[C@@H]1CC[C@@H]2O | inactive |
| O=C1CN2CCOC2(c2ccccc2Cl)c2cc(Cl)ccc2N1 (stereo not given) | inactive |
| O=C(O)C(Br)CBr (stereo not given) | 5.54 µM (active) |
| CCN(CC)C(=O)[C@@H]1C=C2c3cccc4[nH]cc(c34)C[C@H]2N(C)C1 | inactive |
| COC(=O)C(C)Oc1ccc(Oc2ccc(Cl)cc2Cl)cc1 (stereo not given) | inactive |
| O=C1OC(=O)C2C1C1(Cl)C(Cl)=C(Cl)C2(Cl)C1(Cl)Cl (stereo not given) | inactive |
| C[C@@H]1CN(C2CCC(C#N)(c3ccc(F)cc3)CC2)CC[C@]1(C(=O)O)c1ccccc1 (stereo not given in full) | inactive |
| CC(C)CP(=S)(S)CC(C)C | inactive |
| COc1cc2c(cc1OC)[C@@]13CCN4CC5=CCO[C@H]6CC(=O)N2[C@H]1[C@H]6[C@H]5C[C@H]43 | inactive |
| CCC(=O)C(CCN(C)C)(c1ccccc1)c1ccccc1 | inactive |
| Nc1cc2c3c(c1)C(c1ccccc1)=N[C@@H](NC(=O)c1cccnc1)C(=O)N3CC2 | inactive |
| OC(c1ccccc1)(c1ccccc1)C1CCNCC1 | inactive |
| CC(C)(C)C(=O)C(Oc1ccc(Cl)cc1)n1cncn1 (stereo not given) | inactive |
| CSc1ccc(C(=O)C(C)(C)N2CCOCC2)cc1 | inactive |
| CC(=O)[C@H]1CC[C@H]2[C@@H]3CC[C@H]4C[C@H](O)CC[C@]4(C)[C@H]3C(=O)C[C@]12C | inactive |
| CC(=O)C(Cl)Cl | inactive |
| CCN(Cc1ccc(Cl)nc1)/C(=C/[N+](=O)[O-])NC | inactive |
| CNC(=O)Oc1cccc(C(C)C)c1 | inactive |

| SMILES | Potency |
| --- | --- |
| C=C(C)[C@@H]1CC=C(C=O)CC1 | inactive |
| CNCC(=O)c1ccc(O)c(O)c1 | inactive |
| N#CCCC#N | inactive |
| CCc1cc2c(s1)-n1c(C)nnc1CN=C2c1ccccc1Cl | inactive |
| N#CCBr | inactive |
| CCCCOC(=O)[C@@H](C)Oc1ccc(Oc2ccc(C#N)cc2F)cc1 | inactive |
| Nc1ccccc1Cl | inactive |
| CC1=C(C(=O)Nc2ccccc2)S(=O)(=O)CCO1 | inactive |
| O=C(Cc1ccccc1)OCc1ccccc1 | inactive |
| CC1(C)CON(Cc2ccccc2Cl)C1=O | inactive |
| COc1cc(OC)nc(Oc2cccc(Oc3nc(OC)cc(OC)n3)c2C(=O)O)n1 | inactive |
| CCC1(c2ccccc2)C(=O)N=C(O)NC1=O (stereo not given) | inactive |
| O=C(NCO)NCO | inactive |
| OC(Cn1cncn1)(c1ccc(F)cc1)c1ccccc1F (stereo not given) | inactive |
| COc1ccc2c(c1OC)CN1CCc3cc4c(cc3C1C2)OCO4 (stereo not given) | inactive |
| O=P(O)(Oc1ccccc1)Oc1ccccc1 | inactive |
| COC(=O)C(c1ccccc1)C1CCCCN1 (stereo not given) | inactive |
| O=C1OC(c2ccc(O)c(S(=O)(=O)O)c2)(c2ccc(O)c(S(=O)(=O)O)c2)c2c(Br)c(Br)c(Br)c(Br)c21 | inactive |
| CNC(=O)Oc1ccccc1C1OCCO1 | inactive |
| ClCC(Cl)(Cl)Cl | inactive |
